Compound activity: PubChem BioAssay, National Center for Advancing Translational Sciences (NCATS)
Sm TGR block – blocks Schistosoma mansoni thioredoxin glutathione reductase | Q962Y6 | purified TGR, DTNB reduction, TNB absorbance 405 nm | Potency, µM (top dose mostly 114 µM), inactives show top-dose activity change, negative = inhibition, usual class: inhibitors | AID 485364 | hit rate 3% among 360,000; active = well fitted inhibition curve with a large enough effect; inconclusive = small, poorly fitted or top-dose-only effect; inactive = no such curve, though single readings can be large or run the other way; note: nearly all actives have a fitted effect of over 60% in size
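First, TGR (20 nM dispensed) and NADPH were mixed with compound. Second, a 15 min room-temperature incubation followed. Third, further NADPH and then DTNB were added to start the reaction. Finally, TNB absorbance was monitored kinetically.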
Lassa entry inh – Lassa virus entry inhibition. AID 540256. Potency, µM (series often up to 37.9 µM), for inactives: at the top dose activity change, negative = inhibition, hits mostly inhibitors. Lassa virus pseudotype entry inhibition, cell reporter. hit rate 1.2% among 300,000; calls by dose curve; tested in HEK293 cells; note: nearly all actives have a fitted effect of over 50% in size
Vaccinia Venus – vaccinia inhibition (Venus reporter); hit rate 0.46% among 330,000; Potency, µM (doses to about 36.5 µM), inactives show top-dose activity change, negative = inhibition, most hits filed as inhibitors; Vaccinia virus Venus reporter expression, fluorescence; AID 720580; calls by dose curve; tested in A549 cells; note: nearly all actives have a fitted effect of over 30% in size
Marburg entry inh – Marburg virus entry inhibition | Marburg virus pseudotyped entry inhibition, cell reporter | Potency, µM (titrated, usually from 37.8 µM), inactives show top-dose activity change, negative = inhibition, hits mostly inhibitors | hit rate 1.8% among 300,000 | AID 540276; calls by dose curve; tested in HEK293 cells
FMDV inh – foot and mouth disease virus antiviral activity. FMDV antiviral cell-based qHTS. Potency, µM (top dose mostly 57.9 µM), without a hit: at the highest dose activity change, negative = inhibition, usual class: inhibitors. hit rate 1.2% among 410,000; calls by dose curve; tested in HEK293T cells; note: read-out not given here; nearly all actives have a fitted effect of over 45% in size
VACV mCherry inh – vaccinia inhibition (mCherry reporter); AID 720579; Vaccinia virus mCherry reporter infection, fluorescence; hit rate 0.63% among 310,000; Potency, µM (series often up to 36.5 µM), for the others: at the highest dose activity change, negative = inhibition, hits mostly inhibitors; calls by dose curve; tested in A549 cells; note: nearly all actives have a fitted effect of over 35% in size
Numbers without * were called inactive; i = inactive; u = inconclusive; x = no result given; ! = not active in a repeat; [ ] = dose if it differs, or a comment. A selection: hits, their analogues and other compounds. The true share with any hit is near 5.4%. % is set by controls: 0 for no effect and ±100 for the full control effect; potency is the fitted concentration of half-maximal effect.

SMILES	Sm TGR block	Lassa entry inh	Vaccinia Venus	Marburg entry inh	FMDV inh	VACV mCherry inh
O=C(c1ccccc1)c1cn(Cc2ccc(F)cc2)c2ccccc2c1=O	2%	u	-15%	u	3%	-8%
COC(=O)CCc1c(COC(C)=O)[nH]c(C(=O)OCc2ccccc2)c1C	3.5µM*	x	x	x	-6%	x
CCOc1ccc(S(=O)(=O)N2CCN(c3ccc(C)cc3C)CC2)c2ccccc12	12%	u	7%	-5%[46.1 µM]	7%	5%
COc1ccccc1CNCc1cccc(Oc2ccccc2)c1	x	-15%[46.1 µM]	-29%	11µM*	-23%	-26%
O=C(/C=C/c1ccco1)N1CCN(c2ccccc2)CC1	11µM*	10%	6%	12%	15%	i
COc1cccc(CN2C(=O)NC(C)(C3CCN(Cc4cc(F)cc(F)c4)CC3)C2=O)c1OC (configuration not stated)	x	x	-16%	x	-3%	i
c1ccc(N2CCN(c3ccccc3)C2c2cccnc2)cc1	6%	0%	-18%	6%	10µM*	x
COc1ccc(N(CC(=O)N2CCCCC2)S(=O)(=O)c2ccc(OC)c(OC)c2)cc1	0%	-7%[46.1 µM]	5%	x	36%	3%
Cc1ccnc2c([N+](=O)[O-])cccc12	x	x	-11%	x	x	i
O=C(CSc1ccc([N+](=O)[O-])cc1)c1ccccc1	x	6%	-10%	u	1%	-23%
CCn1c(SCC(=O)NCc2ccco2)nnc1-c1cccs1	10µM*	u	x	7%	-7%	x
Cc1ccc(-n2nc(-c3ccccc3)c3cnc4cc5c(cc4c32)OCO5)cc1C	-5%	9%[46.1 µM]	-4%	-5%[46.1 µM]	-9%	i
COc1ccc(CN2CCCC(n3cc(C(=O)N4CCCCC4)nn3)C2)c(OC)c1C (configuration not stated)	x	x	7%	x	-4%	-7%
COc1ccc2sc(-c3ccc(S(C)(=O)=O)cc3)c(C#CCO)c2c1	x	x	u	x	u	10µM*
Cc1c(NC(=O)C(C)OC(=O)/C=C/c2ccco2)c(=O)n(-c2ccccc2)n1C (configuration not stated)	45µM*	9%	-9%	3%	2%	-4%
COc1cc(=O)n2c(c1C(=O)NC(C)c1ccco1)CCN(CC=C(C)C)CC2 (configuration not stated)	x	x	-11%	x	9%	-10%
O=C(N/N=C/c1ccc([N+](=O)[O-])o1)c1ccc(O)cc1	10%	u	u	u	-22%	13µM*
COc1ccc2ccccc2c1/C=N/NC(=S)Nc1cc(S(=O)(=O)N2CCOCC2)ccc1N1CCOCC1	-1%	0%	-13%	0%	-19%	-13%
O=C(NCCc1ccncc1)c1cnn(-c2ncc3c(n2)-c2ccccc2CCC3)c1C1CC1	x	x	-11%	x	-12%	-4%
CCN(CC)S(=O)(=O)c1cccc(-c2nnc(SC(C)C(=O)NCCC3=CCCCC3)o2)c1 (configuration not stated)	-21%	u	x	1%	u	x
Cc1ccc(C)n1-c1ccc(C(=O)N2CCOCC2)cc1	8.9µM*	1%	-3%	u	-23%	i
COc1cccc(O)c1CN1CCC2(CC1)c1ccccc1[C@@H](NC(=O)c1ccsc1)[C@@H]2OC	x	x	-1%	x	-7%	-13%
COc1ccc(OC)c(C(=O)c2coc3ccc(OC(C)=O)cc23)c1	-12%	11µM*	-30%	u	12%	-29%
Cn1c(=O)c2cn3c(c2n(C)c1=O)C(c1ccccc1)CC(c1ccccc1)=N3 (configuration not stated)	13µM*	26%	-27%	u	17%	x
O=C(CCl)Nc1c[nH]c(=O)[nH]c1=O	u	u	7.9µM*	u	u	7.1µM*
SMILES	Sm TGR block	Lassa entry inh	Vaccinia Venus	Marburg entry inh	FMDV inh	VACV mCherry inh
CC(=O)NCCc1nc2ccccc2n1CCCCOc1ccc(Cl)cc1	5%	u	-13%	u	u	-11%
N#C/C(=C\C=C\c1ccccc1[N+](=O)[O-])C(=O)NCc1ccccc1	4%	10µM*	-17%	u	-39%	-30%
Clc1cccc(-c2ccc(CNCc3ccccn3)o2)c1	13µM*	x	x	x	32%	x
CCc1ccc(NC(=O)c2cnn(-c3ccccc3)c2C)cc1	-6%	u	-12%	10µM*	-16%	-21%
C=CCn1c(O)c(C(C)=Nc2ccc(N(CC)CC)cc2)c(=O)[nH]c1=O	-24%	u	x	-18%	u	x
CCOc1ccc(-c2cccc(NS(=O)(=O)c3cc([N+](=O)[O-])ccc3Cl)c2)nn1	-3%	-3%	u	8%	59%	10µM*
Cc1ccc(S(=O)(=O)c2c(C)cc(C)nc2Cl)c(C)c1	-7%	0%	x	1%	-22%	x
O=c1c(N2CCOCC2)nsn1Cc1ccccc1	-24%	-7%	u	3%[46.1 µM]	12%	13µM*
CS(=O)(=O)N1CCN(c2ccc(NC(=O)c3ccc(-c4ccc(Cl)cc4)o3)cc2)CC1	3%	u	x	u	-3%	x
C=CCSc1nnc2c(n1)OC=Nc1ccc(Br)cc1-2	7.9µM*	3%	6%	-13%	13%	x
Cc1ccc(OCc2ccc(C(=O)NCc3cccnc3)cc2)cc1C	x	7.9µM*	-14%	8.9µM*	-16%	-14%
COc1ccccc1C1CCN(Cc2ccc(Cl)c(Cl)c2)CC1	0%	u	-8%	u	u	-17%
COc1cccc(CNC(=O)C2CCCCN2S(=O)(=O)c2ccc(F)cc2)c1 (configuration not stated)	14%	17%[46.1 µM]	4%	x	-21%	-14%
CN(C)c1c(Cl)cc(/C=C/c2ccnc3ccccc23)cc1Br	x	x	-16%	x	x	-21%
O=C(Nc1cccc(S(=O)(=O)C(F)F)c1)c1ccc(Cl)c(S(=O)(=O)N2CCOCC2)c1	-6%	u	u	10µM*!	40µM*	i
O=C(NCCC(=O)N(Cc1ccco1)Cc1cccs1)c1ccccc1Cl	45µM*	x	x	x	-12%	x
COc1ccc(NC(=O)c2cc(-c3ccc(F)cc3)no2)cc1OC	-1%	4%[46.1 µM]	-8%	x	20%	-6%
COCCn1c(=S)[nH]c2cc(C(=O)N3CCN(Cc4ccc5c(c4)OCO5)CC3)ccc2c1=O	-11%	u	x	6.5µM*	14µM*	x
O=C1NC(=O)N(Cc2ccccc2)C(=O)/C1=C/C=C/c1ccco1	6.3µM*	x	x	x	13µM*	x
COc1ccc(NC(=O)CSc2ccc(-c3ccco3)nn2)cc1	14µM*	2%	-11%	u	-18%	-17%
